In PubChem BioAssay (NCI):
Compounds without any hit were thinned out: in the full panel of roughly 83,000, 20% have a hit.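 The test compound was applied at a single concentration to cells in 96-well plates for 48 hours, and percent growth was recorded.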 A number with no mark means an inactive call. Calls of active or inactive are those of the source. How the source made its calls: active means growth percent below 10; inactive means the rest.

Assays:
Experiment in all cases: NCI-60 one-dose screen, 48 h (100 = growth as untreated, 0 = no growth, -100 = all killed)
Conditions in all cases: 10 µM unless noted
[1] = system: SK-MEL-2 melanoma
[2] = system: EKVX NSCLC
[3] = system: SN12C renal
[4] = system: UO-31 renal
[5] = system: TK-10 renal
[6] = system: ACHN renal
[7] = system: CAKI-1 renal
[8] = system: A498 renal
[9] = system: CCRF-CEM leukemia
[10] = system: MOLT-4 leukemia

| SMILES | growth [1] | growth [2] | growth [3] | growth [4] | growth [5] | growth [6] | growth [7] | growth [8] | growth [9] | growth [10] |
| --- | --- | --- | --- | --- | --- | --- | --- | --- | --- | --- |
| O=C1C(Cl)=C(Nc2ccc(O)cc2)C(=O)N1Cc1ccc(Cl)cc1 | 66.2% | 79% | 64.9% | 52.2% | 63.2% | 71.4% | 74% | 75.4% | 4.97% (active) | 16.9% |
| CN1CCN(C(=O)c2ccc(NC(=O)Nc3ccc(-c4nc(N5CCOCC5)c5cccn5n4)cc3)cc2)CC1 | -8.25% (active) | -22.8% (active) | 5.33% (active) | -14.6% (active) | -23.5% (active) | -6.03% (active) | 15.3% | -51.5% (active) | 16.9% | 0.147% (active) |
| N#Cc1c(-c2ccccc2)cc(-c2ccccc2)n(CCCCCC(=O)Nc2ccccc2N)c1=O | 89.7% | 50.8% | 59% | 34.4% | 72.8% | 73.7% | 29.7% | 96.7% | 6.3% (active) | 9.12% (active) |
| O=C(CI)NC1Oc2ccccc2-c2oc(=O)c(-c3ccccc3)cc21 (stereo not given) | -16.4% (active) | 70.4% | -71.2% (active) | -94.7% (active) | -73.5% (active) | -91.3% (active) | -100% (active) | 82.1% | -23.4% (active) | -25.8% (active) |
| CCCCCCNC(=O)Oc1ccc(/C(=C(/C)Cc2ccc(OC)cc2)c2ccc(OCCCN(C)C)cc2)cc1 | 26.9% | 83% | 45.8% | 0.897% (active) | 51.3% | 37% | 44.5% | 97.3% | -2.26% (active) | -12.3% (active) |
| CC(C)(C)c1cc(-c2nc3ccc(N4CCN(S(C)(=O)=O)CC4)cc3[nH]2)cc(C(C)(C)C)c1O | 94% | 101% | 97.7% | 97% | 90.4% | 72.4% | 75.5% | 99.4% | 84.5% | 64.6% |
| O=C1CNC(c2ccccc2)C(c2ccccc2)N1 (stereo not given) | 94.7% | 102% | 99.8% | 109% | 103% | 98.5% | 81.2% | 74.7% | 69.9% | 104% |
| O=C1c2cccc3cccc(c23)C(=O)N1N1C(=O)c2cccc3c(N4CCOCC4)ccc(c23)C1=O | 107% | 94.1% | 88.8% | 68.7% | 141% | 95% | 87.4% | 64.3% | 122% | 108% |
| CCN1CCN(Cc2cn(CC(=O)Nc3ccc4c(ccn4Cc4ccccc4)c3)nn2)CC1 | 106% | 106% | 104% | 81.3% | 99.2% | 102% | 86.7% | 108% | 7.79% (active) | 101% |
| COc1ccc2c(c1)c(-c1noc(C(=O)c3cn(C)c4ccc(Br)cc34)n1)cn2C | 93.9% | 114% | 100% | 76.1% | 103% | 103% | 94.2% | 121% | 99.8% | 82.7% |
| C#CCOc1ccc2ncnc(Nc3ccc(NC(=O)CCl)cc3)c2c1 | -7.65% (active) | -0.0323% (active) | -13.2% (active) | -25.8% (active) | 1.64% (active) | -51.2% (active) | 35.8% | 55.9% | -23.7% (active) | -8.27% (active) |
| CCN(CC)CCSc1nc(-c2ccccc2)c(C#N)c(=O)[nH]1 | 97% | 91.8% | 116% | 110% | 128% | 112% | 99.8% | 208% | 150% | 105% |
| O=C(Cn1c(-c2ccc([N+](=O)[O-])cc2)nc2ccccc21)NNC(=O)c1cccnc1 | 103% | 73.2% | 78.9% | 65.6% | 126% | 84.4% | 71.2% | 65.1% | 75.6% | 79.3% |
| CN1CCN(c2ccc(NC(=O)c3nc4ccc5[nH]ncc5c4c4c3CCCC4)cc2C(F)(F)F)CC1 | 88.2% | 88.2% | 32.6% | 64.3% | 109% | 15.2% | 19.4% | 82.4% | 5.81% (active) | 36.1% |
| O=c1oc2ccccc2cc1C1=NN=C(SCc2ccccc2)SC1 | 116% | 101% | 103% | 73.7% | 108% | 96.9% | 87.4% | 119% | 95.3% | 97% |
| N#Cc1nc(-c2ccccc2)oc1S(=O)(=O)N1CCOCC1 | 90.2% | 106% | 74.1% | 82.9% | 94.5% | -97.7% (active) | 66.9% | 89.7% | -20.9% (active) | -16% (active) |
| Cc1nc2c(=O)[nH]c(SCC(=O)Nc3cccc(F)c3)nc2[nH]c1=O | 103% | 104% | 100% | 84% | 105% | 105% | 89.3% | 111% | 90.8% | 100% |
| CCN(CC)CCCN1C(=O)c2c(c(C)c3c(oc4cc(O)ccc43)c2C)C1=O | 98% | 108% | -75% (active) | 90.8% | 112% | 51.5% | -81% (active) | 104% | -6.12% (active) | -5.26% (active) |
| Oc1c(Cl)cc(Cl)c2ccc(Cn3cc(-c4cc(F)cc(F)c4)nn3)nc12 | 96.3% | 84.7% | 78.7% | 68.3% | 102% | 36.5% | 18.1% | 99.4% | 4.58% (active) | 17.4% |
| COc1cnc2c(c1)C(=O)c1c-2n(CCCNCCO)c(=O)c2ccncc12 | -2.38% (active) | 19.7% | 4.98% (active) | -19.8% (active) | 15.9% | -49.8% (active) | 28.7% | -33.3% (active) | 11.1% | -7.69% (active) |
| CCOC(=O)c1c2c(n3ccc(C)cc13)C(=O)c1ccccc1C2=O | 90.2% | 91.2% | 95.8% | 60.6% | 103% | 96.4% | 80.1% | 83.8% | 99.9% | 89.9% |
| COc1cc(CNC(=O)CCCC/C=C/C(C)C)ccc1OCc1nnc(Nc2ccc([N+](=O)[O-])cc2)o1 | 78.9% | 74.7% | 49% | 58.7% | 84.1% | 41.2% | 33.6% | 56.8% | 78.9% | 84.2% |
| CC(=O)Nc1nc2ccc(NS(=O)(=O)c3cccc4c(N(C)C)cccc34)cc2[nH]1 | 80.8% | 75.9% | 69.8% | 68.4% | 102% | 75.7% | 42.7% | 2.64% (active) | 47.9% | 59.4% |
| CCN1CCN(c2cc(C(=O)Nc3nc(-c4cc(OC)c(OC)c(OC)c4)cs3)cc(C(F)(F)F)c2)CC1 | 81.4% | 64.9% | 71.8% | 37% | 82.4% | 73.2% | 84% | 73.5% | 59% | 43.9% |
| O=C1NCCC12CCN(c1c(Cl)cncc1-c1ccc(O)cc1)CC2 | 105% | 86.4% | 99.6% | 77.8% | 86.9% | 70.2% | 90.3% | 85% | 98.9% | 102% |
| O=C(Cc1ccccc1)Nc1nc(O)c(/C=C2\C(=O)C=Cc3ccccc32)s1 | 110% | 95.6% | 101% | 78.2% | 150% | 101% | 85.3% | 66.8% | 114% | 101% |
